system: PIM1; details: concentration: 1 μM,replicates: in singlicate; n = 1
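Further: KINOMEscan kinase panel screen.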

Point of comparison: `CC(=O)c1c(-c2ccncc2)[nH]c(-c2ccncc2)c1C` [GW493036], “%Inh” value 11%. Against it:
- CSc1nccc(-c2c(-c3ccc(F)cc3)ncn2CCCN2CCOCC2)n1.Cl [SB-217146] — higher, 35%
- Cc1ccc(C(=O)Nc2ccc(Oc3ccc4nc(NC(=O)C5CC5)cn4c3)c(F)c2)c(=O)n1-c1ccccc1 — lower, 1%
- CC(C)S(=O)(=O)N1CCN(Cc2ccc3c(c2)nc(NC(=O)c2ccsc2)n3C[C@H](O)c2ccccc2)CC1 [GW635815] — lower, 8%
- CC(=O)Nc1nc2cnc(Nc3cc(NC(=O)c4cccc(CC(C)(C)C#N)c4)ccc3C)nc2s1 — higher, 16%
- Cn1ccc2ncnc(Oc3ccc(NC(=O)Nc4cccc(C(F)(F)F)c4)c(Cl)c3)c21 — higher, 12%
- O=C(Nc1n[nH]c2cc(-c3ccco3)ccc12)C1CC1 [SB-737447] — lower, 6%
- COc1cccc(OC)c1C(=O)Nc1cccc(-c2nn3ccccc3c2-c2ccnc(Nc3cccc(F)c3)n2)c1 [GSK361065] — lower, 10%
- CC(C)c1nc(-c2cccc(NS(=O)(=O)c3ccccc3)c2)c(-c2ccnc(Nc3ccc4c(c3)CN(C)CC4)n2)s1 [GSK1649598] — higher, 28%
- Cn1ccc2ncnc(Oc3ccc(NC(=O)Nc4cncc(C(F)(F)F)c4)c(Cl)c3)c21 — lower, 3%
- FC(F)(F)c1cc(Br)cc(Nc2nccc(-c3cnn4ncccc34)n2)c1 [GW810578] — higher, 25%
- CN(c1ccc2c(c1)nc(NCc1ccc(F)cc1)n2C)c1ccnc(Nc2ccc(CS(C)(=O)=O)cc2)n1.Cl [GW813244] — higher, 18%
- Cc1ccn2nc(-c3ccc(F)cc3)c(-c3ccncc3)c2c1.Cl [GW457859] — higher, 16%
- OCCn1cc(-c2cnc3nnn(Cc4ccc5ncccc5c4)c3n2)cn1 — lower, 1%
- COc1cc2ncn(-c3cc(OCC4CCCCC4)c(C(N)=O)s3)c2cc1OC [GSK204559] — lower, 0%
- CCn1c(-c2nonc2N)nc2cncc(Br)c21 [SB-738004] — higher, 89%
- CCOC(=O)N1CCC(n2cnc(-c3ccc(F)cc3)c2-c2ccnc(N)n2)CC1 [SB-219952] — lower, 9%
- O=C(NOCC1CC1)c1cc(Br)c(F)c(F)c1Nc1ccc(I)cc1Cl — lower, 0%
- CCn1c(-c2nonc2N)nc2cncc(CNC3CCNCC3)c21.Cl [SB-747651] — higher, 93.4%
- Cc1nnc(-c2ccc3occ(-c4ccc(S(C)=O)cc4)c3n2)o1 (centres unmarked) — lower, 0%
- CCCC(=O)Nc1n[nH]c2ncccc12 [SB-601436] — lower, 0%
- O=C(Nc1cccc(Oc2ccc3nccn3n2)c1)Nc1cccc(C(F)(F)F)c1 — lower, 0%
- C[C@@H]1CCN(C(=O)N2CCCC2)C[C@@H]1N(C)c1ncnc2[nH]ccc12 — lower, 0%
- c1ccc(Oc2ccc(Nc3ccnc4ccc(-c5ccccn5)cc34)cc2)cc1 [GW407034] — lower, 9%
- O=c1[nH]cc(-c2ccc(O)cc2)c2sc(-c3ccncc3)cc12 [GSK1033723] — lower, 0%
- CS(=O)(=O)Nc1ccc(-c2ccnc3[nH]ccc23)cc1 [GSK993273] — higher, 28%
- Cc1n[nH]c2cc(Nc3ccnc(Nc4cccc(CN5CCOCC5)c4)n3)ccc12 [GW682569] — lower, 0%
- O=C(Nc1ccc(Oc2ccc3nc(NC(=O)C4CC4)cn3n2)c(F)c1)c1cccn(-c2ccccc2)c1=O — lower, 5%
- C[C@@H]1CNc2c(sc3ccc4nc(-c5ccc(O)cc5)ccc4c23)C(=O)N1 — higher, 37%
- C[C@@H]1CNc2c(sc3ccc4nc(-c5ccncc5)ccc4c23)C(=O)N1 — higher, 44%
- Cn1cc(-c2cccc3c(N)c(C(N)=O)nnc23)cn1 — lower, 0%
- C[C@@H](Oc1cc(-n2cnc3cc(-c4cnn(C)c4)ccc32)sc1C(N)=O)c1ccccc1Cl [GSK580432] — higher, 20%
- COC(=O)c1cccc(NC(=O)NC2CCN(c3ccnc(Nc4cc(OC)c(OC)c(OC)c4)n3)C2)c1 (centres unmarked) [GSK1379767] — higher, 17%
- CN1CCN(CCCNc2nccc(-c3c(-c4ccc(F)cc4)nn4cc(C(N)=O)ccc34)n2)CC1 [GW622475] — higher, 25%
- NC(=O)c1ccc(-c2cc3ncnc(SCC(=O)O)c3s2)cc1 — lower, 7%
- C[C@@H](Oc1cc(-n2cnc3ccc(-c4ccncc4)cc32)sc1C(N)=O)c1ccccc1Cl [GSK483724] — higher, 46%
- CCNCC(Cc1ccccc1)NC(=O)c1cc(Br)c(-c2ccnc3[nH]ccc23)s1.Cl.Cl (centres unmarked) [GSK1383280] — higher, 22%

system: PIM2; details: concentration: 1 μM,replicates: in singlicate; n = 1

Point of comparison: `CCNCC(Cc1ccccc1)NC(=O)c1cc(Br)c(-c2ccnc3[nH]ccc23)s1.Cl.Cl` (centres unmarked) [GSK1383280], “%Inh” value 0%. Against it:
- CSc1nccc(-c2c(-c3ccc(F)cc3)ncn2CCCN2CCOCC2)n1.Cl [SB-217146] — the same, 0%
- Cc1ccc(C(=O)Nc2ccc(Oc3ccc4nc(NC(=O)C5CC5)cn4c3)c(F)c2)c(=O)n1-c1ccccc1 — the same, 0%
- CC(C)S(=O)(=O)N1CCN(Cc2ccc3c(c2)nc(NC(=O)c2ccsc2)n3C[C@H](O)c2ccccc2)CC1 [GW635815] — the same, 0%
- CC(=O)Nc1nc2cnc(Nc3cc(NC(=O)c4cccc(CC(C)(C)C#N)c4)ccc3C)nc2s1 — higher, 8%
- Cn1ccc2ncnc(Oc3ccc(NC(=O)Nc4cccc(C(F)(F)F)c4)c(Cl)c3)c21 — higher, 1%
- O=C(Nc1n[nH]c2cc(-c3ccco3)ccc12)C1CC1 [SB-737447] — the same, 0%
- COc1cccc(OC)c1C(=O)Nc1cccc(-c2nn3ccccc3c2-c2ccnc(Nc3cccc(F)c3)n2)c1 [GSK361065] — the same, 0%
- CC(C)c1nc(-c2cccc(NS(=O)(=O)c3ccccc3)c2)c(-c2ccnc(Nc3ccc4c(c3)CN(C)CC4)n2)s1 [GSK1649598] — the same, 0%
- Cn1ccc2ncnc(Oc3ccc(NC(=O)Nc4cncc(C(F)(F)F)c4)c(Cl)c3)c21 — higher, 1%
- FC(F)(F)c1cc(Br)cc(Nc2nccc(-c3cnn4ncccc34)n2)c1 [GW810578] — the same, 0%
- CN(c1ccc2c(c1)nc(NCc1ccc(F)cc1)n2C)c1ccnc(Nc2ccc(CS(C)(=O)=O)cc2)n1.Cl [GW813244] — higher, 49%
- Cc1ccn2nc(-c3ccc(F)cc3)c(-c3ccncc3)c2c1.Cl [GW457859] — the same, 0%
- OCCn1cc(-c2cnc3nnn(Cc4ccc5ncccc5c4)c3n2)cn1 — the same, 0%
- COc1cc2ncn(-c3cc(OCC4CCCCC4)c(C(N)=O)s3)c2cc1OC [GSK204559] — the same, 0%
- CCn1c(-c2nonc2N)nc2cncc(Br)c21 [SB-738004] — the same, 0%
- CC(=O)c1c(-c2ccncc2)[nH]c(-c2ccncc2)c1C [GW493036] — the same, 0%
- CCOC(=O)N1CCC(n2cnc(-c3ccc(F)cc3)c2-c2ccnc(N)n2)CC1 [SB-219952] — the same, 0%
- O=C(NOCC1CC1)c1cc(Br)c(F)c(F)c1Nc1ccc(I)cc1Cl — higher, 9%
- CCn1c(-c2nonc2N)nc2cncc(CNC3CCNCC3)c21.Cl [SB-747651] — higher, 81%
- Cc1nnc(-c2ccc3occ(-c4ccc(S(C)=O)cc4)c3n2)o1 (centres unmarked) — higher, 3%
- CCCC(=O)Nc1n[nH]c2ncccc12 [SB-601436] — the same, 0%
- O=C(Nc1cccc(Oc2ccc3nccn3n2)c1)Nc1cccc(C(F)(F)F)c1 — higher, 10%
- C[C@@H]1CCN(C(=O)N2CCCC2)C[C@@H]1N(C)c1ncnc2[nH]ccc12 — the same, 0%
- c1ccc(Oc2ccc(Nc3ccnc4ccc(-c5ccccn5)cc34)cc2)cc1 [GW407034] — the same, 0%
- O=c1[nH]cc(-c2ccc(O)cc2)c2sc(-c3ccncc3)cc12 [GSK1033723] — higher, 13%
- CS(=O)(=O)Nc1ccc(-c2ccnc3[nH]ccc23)cc1 [GSK993273] — the same, 0%
- Cc1n[nH]c2cc(Nc3ccnc(Nc4cccc(CN5CCOCC5)c4)n3)ccc12 [GW682569] — the same, 0%
- O=C(Nc1ccc(Oc2ccc3nc(NC(=O)C4CC4)cn3n2)c(F)c1)c1cccn(-c2ccccc2)c1=O — higher, 8%
- C[C@@H]1CNc2c(sc3ccc4nc(-c5ccc(O)cc5)ccc4c23)C(=O)N1 — higher, 93.7%
- C[C@@H]1CNc2c(sc3ccc4nc(-c5ccncc5)ccc4c23)C(=O)N1 — higher, 69%
- Cn1cc(-c2cccc3c(N)c(C(N)=O)nnc23)cn1 — the same, 0%
- C[C@@H](Oc1cc(-n2cnc3cc(-c4cnn(C)c4)ccc32)sc1C(N)=O)c1ccccc1Cl [GSK580432] — the same, 0%
- COC(=O)c1cccc(NC(=O)NC2CCN(c3ccnc(Nc4cc(OC)c(OC)c(OC)c4)n3)C2)c1 (centres unmarked) [GSK1379767] — the same, 0%
- CN1CCN(CCCNc2nccc(-c3c(-c4ccc(F)cc4)nn4cc(C(N)=O)ccc34)n2)CC1 [GW622475] — the same, 0%
- NC(=O)c1ccc(-c2cc3ncnc(SCC(=O)O)c3s2)cc1 — higher, 22%
- C[C@@H](Oc1cc(-n2cnc3ccc(-c4ccncc4)cc32)sc1C(N)=O)c1ccccc1Cl [GSK483724] — higher, 64%
